Assay outcomes from PubChem.
In the library only some 4.6% were active in any assay of this set; here they are far more common.
CF NFkB inh – blocks PAF-induced NF-kB reporter in cystic fibrosis cells. KKLEB NF-kB-GFP reporter, GFP fluorescence overnight. inhibition, % at 5 µM. actives 0.86% (n = 360,000). AID 588850;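 active = at least 50% inhibition at 5 µM, scaled per plate between neutral and stimulator controls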;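 note: PAF is a Pseudomonas aeruginosa culture filtrate used as stimulus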
HIF-2a inh – inhibitors of HIF-2a. 786-0 RCC cells HIF-2a reporter, luciferase luminescence, overnight. inhibition, % at 18.8 µM. actives 0.72% (n = 360,000);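 active = inhibition of the luminescence signal of 40% or more relative to plate controls, in a single-dose primary screen at 18.75 µM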
KKLEB cytotox – counter-screen for CF NF-kB inhibitors: cytotoxicity; KKLEB CF airway cells viability, ATPlite luminescence, overnight; hits give low values; cells stimulated with P. aeruginosa culture filtrate; activity change (cytotoxicity), % at 5 µM; actives 0.36% (n = 360,000);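 active = corrected activity change at or below -50% at 5 µM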
Mdm2 MdmX PPI – inhibitors of human Mdm2/MdmX interaction; O15151+Q00987; SaOS-2 split-luciferase Mdm2/MdmX complementation, luminescence; inhibition, % at 8 µM; actives 3% (n = 330,000);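 active = inhibition of at least 50% at 8 µM in the primary screen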
Peg3 promoter – reduces Peg3 promoter-driven luciferase expression in HeLa. inhibition, % at 20 µM. HeLa PEG-Prom luciferase reporter, luminescence, overnight. actives 1.7% (n = 360,000);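 active = inhibition of at least 50% at 20 µM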
ABHD5-PLIN5 inh – ABHD5-PLIN5 protein interaction inhibition; inhibition, % at 4 µM; Split G. princeps luciferase complementation, luminescence, 4 h; AID 602281; actives 0.78% (n = 360,000); Q00G26+Q8WTS1;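 active = inhibition above the mean inhibition across every tested compound plus 3 SD, cut at about 22% in these data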
Target sequence (Q00G26 whole entry, looked up): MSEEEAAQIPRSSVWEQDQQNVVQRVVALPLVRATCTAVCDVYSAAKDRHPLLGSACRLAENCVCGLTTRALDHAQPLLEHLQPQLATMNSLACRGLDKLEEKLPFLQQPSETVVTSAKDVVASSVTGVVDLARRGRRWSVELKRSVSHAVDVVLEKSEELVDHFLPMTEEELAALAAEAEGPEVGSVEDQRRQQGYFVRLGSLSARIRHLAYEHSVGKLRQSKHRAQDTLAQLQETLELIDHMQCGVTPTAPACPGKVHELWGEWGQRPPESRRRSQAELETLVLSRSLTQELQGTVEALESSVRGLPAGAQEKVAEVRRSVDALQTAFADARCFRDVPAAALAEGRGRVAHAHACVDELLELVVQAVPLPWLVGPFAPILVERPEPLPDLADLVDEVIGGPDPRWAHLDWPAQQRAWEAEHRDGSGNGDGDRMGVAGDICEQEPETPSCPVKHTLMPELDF
Target sequence (Q8WTS1 whole entry, looked up): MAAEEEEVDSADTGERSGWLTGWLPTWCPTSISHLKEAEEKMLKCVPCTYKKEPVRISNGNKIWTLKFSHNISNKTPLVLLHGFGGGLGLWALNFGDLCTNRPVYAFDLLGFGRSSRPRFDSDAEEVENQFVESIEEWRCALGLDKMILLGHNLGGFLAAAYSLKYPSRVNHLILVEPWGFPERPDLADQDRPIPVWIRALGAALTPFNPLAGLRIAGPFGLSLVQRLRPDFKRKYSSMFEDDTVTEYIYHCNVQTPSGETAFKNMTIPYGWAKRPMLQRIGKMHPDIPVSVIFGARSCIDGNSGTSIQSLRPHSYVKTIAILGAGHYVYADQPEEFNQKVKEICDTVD
Mdm2 MdmX conf – human Mdm2/MdmX binding inhibition, confirmed | shares compounds with Mdm2 MdmX PPI | inhibition, % at 8 µM | luminescent assay | AID 489028 | actives 55% (n = 10,000); in the data active = inhibition above about 40%
Full FLuc ctr – counter-screen for Mdm2/MdmX inhibitors: full-length luciferase; shares compounds with Mdm2 MdmX PPI; SaOS-2 full-length luciferase counterscreen, luminescence; inhibition, % at 8 µM; actives 77% (n = 6,200);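 active = mean inhibition at 8 µM reaching about 37%, which flags the compound as non-specific, limit read from the data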;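 note: p53-null SaOS-2 cells with luciferase driven by a doxycycline-inducible promoter; compound on cells about two nights before reading with doxycycline added after day one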
Hits are given with their value; . = inactive; / = not tested or not shown.

SMILES | CF NFkB inh | HIF-2a inh | KKLEB cytotox | Mdm2 MdmX PPI | Peg3 promoter | ABHD5-PLIN5 inh | Mdm2 MdmX conf | Full FLuc ctr
Cn1ncc2c(Nc3ccc(-c4ccccc4)cc3)ncnc21 | . | . | . | 76 | . | . | 48 | 73
CCCCOCCOC(=O)C1OC1(C)c1ccccc1 (configuration not stated) | . | . | . | / | . | . | / | /
CCCCn1c(=N)n(CCOc2ccc(C)cc2)c2ccccc21 | . | . | . | 63 | 100 | . | . | 63
Cc1sc2ncnc(N3CCC(C(=O)Nc4nc(-c5cccs5)cs4)CC3)c2c1C | . | . | . | 86 | . | . | 93 | 43
CCOc1cc(/C=C(/C#N)c2nc3ccccc3[nH]2)ccc1Oc1ccc([N+](=O)[O-])cn1 | . | . | . | . | . | . | / | /
Cc1cc(=O)oc2cc(NC(=O)COc3cccc(C(F)(F)F)c3)ccc12 | . | . | . | 69 | . | . | . | /
Cc1nc2c3cc(F)ccc3n(Cc3ccccc3)c2s1 | . | . | . | 53.0 | . | . | 55.0 | 68.6
Cc1cc(Cl)c(C(=O)Nc2cccc(C(F)(F)F)c2)c(C)n1 | . | . | . | . | . | . | / | /
COc1ccccc1N(CC(=O)Nc1cc(C)on1)S(=O)(=O)c1cccc(C(F)(F)F)c1 | . | . | . | . | . | . | / | /
Cc1ccc(CNC(=O)Cc2csc(Nc3nc(=S)[nH]c4ccccc34)n2)cc1 | / | / | / | 57 | / | / | 42 | 102
COc1ccc(F)cc1C(=O)C1CCCN(Cc2c[nH]c3ccccc23)C1 (configuration not stated) | . | . | . | 53 | . | . | . | /
C[C@H](NS(=O)(=O)c1ccc(F)cc1)C(=O)OCC(=O)c1c(N)n(C)c(=O)n(C)c1=O | . | . | . | . | . | . | / | /
CCN(Cc1ccc(OC)c(F)c1)C(=O)CCl | . | . | . | 89 | . | . | 63 | .
Oc1ccc2ccccc2c1C=NCc1cn2ccsc2n1 | . | . | . | 51 | . | . | . | /
CCN1C(=O)c2cccc3c(S(=O)(=O)N(C(C)=O)c4ccc(OC(C)=O)cc4)ccc1c23 | . | . | . | 61 | . | . | . | /
CCC(=O)Nc1ccc(N2CCN(C(=O)c3ccccc3C)CC2)cc1 | . | . | . | . | . | . | / | /
CN1CCN(C(c2ccc(C(F)(F)F)cc2)c2ccc3cccnc3c2O)CC1 (configuration not stated) | / | / | / | 74 | / | / | 73 | .
CCNC(=S)N(CCc1ccccc1C)Cc1cc2cc(OC)c(OC)cc2[nH]c1=O | . | . | . | . | . | . | / | /
Cn1c(=O)c2ccccc2n2c(=S)[nH]nc12 | . | . | . | . | . | . | / | /
COc1cc2c3nnc(-c4ccccc4)c-3cn(Cc3ccc(F)cc3)c2cc1OC | . | . | . | . | . | . | / | /
Cc1cc(/C=N/n2cnnc2)c(C)n1-c1ccc(OCc2ccc(Cl)cc2)cc1 | . | . | . | 61 | . | . | 62 | 92
COc1ccc(Cn2c(CCC(=O)Nc3ccccc3)nc3cccnc32)cc1 | . | . | . | 76.7 | . | . | . | /
CCOc1cccc2sc(N(CCCN(C)C)C(=O)c3ccc(S(=O)(=O)N4CCc5ccccc5C4)cc3)nc12 | . | . | . | 82 | . | . | . | /
Cc1cccc(N2CCN(S(=O)(=O)c3ccc4c(c3)n(C)c(=O)c(=O)n4C)CC2C)c1 (configuration not stated) | . | . | . | 68 | . | . | . | /
CCOC(=O)c1c(NC(=O)CN2CCN(C(=O)c3ccco3)CC2)sc2c1CCCC2 | . | . | . | 56 | . | . | . | /
SMILES | CF NFkB inh | HIF-2a inh | KKLEB cytotox | Mdm2 MdmX PPI | Peg3 promoter | ABHD5-PLIN5 inh | Mdm2 MdmX conf | Full FLuc ctr
COC(=O)c1c(N)sc(C(=O)N2CCOCC2)c1C | . | . | . | . | . | . | / | /
CC1(C(=O)NS(=O)(=O)c2ccc3c(c2)CCO3)CCN1C(=O)COc1ccc(Cl)cc1 (configuration not stated) | . | . | . | / | . | . | / | /
Nc1nc(=O)n(C2CCCO2)cc1Br (configuration not stated) | . | . | . | / | . | . | / | /
O=C(CSCc1ccc(Cl)cc1)Nc1ccc(O)cc1C(=O)O | . | . | . | . | . | . | / | /
CC(C)Oc1ccc(S(=O)(=O)N2CCOCC2)cc1NC(=O)C1CCCCC1 | . | . | . | . | . | . | / | /
CCCn1nc(C(=O)Nc2cc(OCC)c(N3CCOCC3)cc2OCC)c2ccccc2c1=O | . | . | . | / | . | . | / | /
COCCNC(=S)N1CCC2CC1c1cc(-c3ccc4c(c3)OCO4)ccc12 (configuration not stated) | . | . | . | / | . | . | / | /
COc1ccccc1NC(=O)c1sc2ncn(Cc3ccc(C)cc3)c(=O)c2c1C | . | . | . | 55 | 52 | . | . | /
Cc1ccc(CNC(=O)c2cc(=O)c3ccc(C)cc3o2)cc1 | . | . | . | . | . | . | / | /
COc1ccc(N(CC(=O)N2CCc3ccccc3C2)S(C)(=O)=O)cc1Cl | . | . | . | . | . | . | / | /
COc1ccc(OC)c(NC(=O)Nc2ccc3[nH]ccc3c2)c1 | . | . | . | . | . | . | / | /
CCOc1ccc(/C=N/NC(=O)c2[nH]c3ccc(C)cc3c2C)cc1 | . | . | . | . | . | . | / | /
Cc1ccc(OC(=O)c2oc3ccc(F)cc3c2C)c(C)c1 | 53 | . | -69 | 52 | . | . | . | /
COC(=O)[C@@]12CCCCN1[C@H](c1ccc(-c3cc(C(C)=O)cs3)cc1)[C@H]1C(=O)N(C)C(=O)[C@H]12 | . | . | . | 67 | 74 | . | . | /
O=C1CC(c2cc(Br)ccc2F)c2cc3c(cc2N1)CCC3 (configuration not stated) | . | . | . | 66 | . | . | 56 | 95
COc1ccc2[nH]c3c(c2c1)CCN1C(=O)C(CC(=O)NCC24CC5CC(CC(C5)C2)C4)C[C@H](C(=O)N2CCOCC2)[C@@]31CCC1CCCC1 (some centres not stated) | . | . | . | 77 | . | . | 68 | 43
O=C1N/C(=N\N=C\c2cccs2)SC1Cc1ccc(Cl)cc1Cl (configuration not stated) | . | . | . | 73.9 | . | . | 51.5 | 69.6
COc1ccc(NC(=O)c2ccc3c(c2)n(C)c(=O)n3C)cc1 | . | . | . | 52.0 | . | . | . | /
COc1ccc(-c2nn(-c3ccccc3)cc2C(=O)N/N=C/c2ccc([N+](=O)[O-])o2)cc1 | . | . | . | 58 | . | . | 53 | 52
Cc1cccc(NC(=O)c2ccc(C3SCC(=O)N3CCc3ccccc3)cc2)c1 (configuration not stated) | . | . | . | 54 | . | . | . | /
